From PubChem
In the library only some 12% were active in any assay of this set; here they are far more common.
Shiga inhibitor – inhibitors of Shiga toxin in Vero cells; Vero cells, Shiga toxin protein synthesis inhibition reporter; inhibition, % at 38.7 µM; hit rate 9.2% among 290,000; in the data active = inhibition mostly above about 28%, no sharp cut-off; inactive = mostly below about 43%; also: 0% is about no effect
CHX counter – counter-screen for Shiga toxin inhibitors: cycloheximide protein synthesis inhibition. hit rate 12% among 300,000. cell reporter, cycloheximide protein synthesis inhibition counterscreen. max response, %; in the data active = max response mostly above about 13%, no sharp cut-off; inactive = mostly below about 14%; also: read at 38.3 µM for the half of the compounds with a filed dose; 0% is about no effect
FMDV inh – foot and mouth disease virus antiviral activity; FMDV antiviral cell-based qHTS; Potency, µM (series often up to 57.9 µM), without a hit: at the top dose activity change, negative = inhibition, hits mostly inhibitors; hit rate 1.2% among 410,000; calls by dose curve; tested in HEK293T cells; also: read-out not given here; potency is read from the fitted curve at half-maximal effect; % is scaled to controls: 0 for no effect and ±100 for the full control effect; nearly all actives have a fitted effect of over 45% in size
Sm TGR inh – inhibitors of Schistosoma mansoni thioredoxin glutathione reductase; Q962Y6; purified TGR, DTNB reduction, TNB absorbance 405 nm; Potency, µM (series often up to 114 µM), without a hit: top-dose activity change, negative = inhibition, most hits filed as inhibitors; hit rate 3% among 360,000; active = well fitted inhibition curve with a large enough effect; inconclusive = small, poorly fitted or top-dose-only effect; inactive = no such curve, though single readings can be large or run the other way; also: potency is read from the fitted curve at half-maximal effect; % is scaled to controls: 0 for no effect and ±100 for the full control effect; nearly all actives have a fitted effect of over 60% in size
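TGR 20 nM + NADPH 100 uM (dispensed conc.), cpd preinc 15 min RT; start with NADPH (500 uM addition) then DTNB (15 mM addition). Kinetic TNB absorbance, 405 nm filter. Four-parameter Hill fit across titration.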
* marks the source's active call; other numbers are inactive results; [ ] = dose if it differs, or a comment.

For CNC(=O)c1cc(C(=O)c2ccc(C(F)(F)F)cc2F)c[nH]1 the results were Shiga inhibitor 21.2, CHX counter 18.7*, FMDV inh -5.2% and Sm TGR inh 13.1%.
`CCOC(=O)/C(=N\Nc1cccc(C(F)(F)F)c1)N1CCOCC1` gave Shiga inhibitor 3.0, CHX counter -0.9, FMDV inh -2.6% and Sm TGR inh 12.8%.
Screening CCc1nnc(NC(=O)Cc2ccc(OC)cc2)s1 returned Shiga inhibitor 8.6, CHX counter 6.9, FMDV inh -2.0% and Sm TGR inh 1.9%.
For Cc1cc(NC(=O)CSc2nc3c([nH]c4ccccc43)c(=O)n2-c2cccc(Cl)c2)no1 the results were FMDV inh -23.7% and Sm TGR inh -1.0%.
For COc1ccc2c(c1)CC(C(=O)NCCCN1CCN(c3ccc(F)cc3)CC1)CO2 (stereo not given) the results were FMDV inh -17.6% and Sm TGR inh -10.3%.
`CC(=O)Nc1ccc(S(=O)(=O)N2CCC(NC(=O)C(Cc3cccc(F)c3)NC(C)=O)CC2)cc1` (stereo not given) gave Shiga inhibitor -5.5, CHX counter -8.9, FMDV inh -0.4% and Sm TGR inh 44.7µM*.
Screening CCOC(=O)c1cc(NC(=O)Nc2ccccc2Cl)c(C)nc1C returned Shiga inhibitor 24.4, CHX counter 1.1 and FMDV inh inconclusive.
`CC1(C)OC(=O)N(c2ccccc2)C12C=Cc1cc(Br)ccc1O2` (stereo not given) gave Shiga inhibitor -13.3, CHX counter -2.5, FMDV inh inconclusive and Sm TGR inh 11.1%.
`c1coc(-c2nnc(-c3ccc4c(c3)OCO4)o2)c1` gave Shiga inhibitor 51.7*, CHX counter 21.7* and Sm TGR inh 7.9%[11.4 µM].
Screening CC(C)(C)S(=O)(=O)c1cnc(N2CCCCC2)nc1N returned Shiga inhibitor 25.2, CHX counter 18.8*, FMDV inh 12.9% and Sm TGR inh -2.0%.
Screening O=C(/C=C/c1ccc(Cl)cc1Cl)c1ccc[nH]1 returned Shiga inhibitor 74.6*, CHX counter 33.7* and FMDV inh 57.8%.
For CC(=O)Nc1ccc(S(=O)(=O)N(Cc2cc3ccc(C)cc3[nH]c2=O)CC2CCCO2)cc1 (stereo not given) the results were Shiga inhibitor -0.6, CHX counter -8.5, FMDV inh -8.0% and Sm TGR inh -3.9%.
COc1ccc(C2CC(c3ccc(OC)cc3)n3nc(NC(=O)c4cccs4)nc3N2)cc1 (stereo not given) was read as Shiga inhibitor -13.8, CHX counter -0.4, FMDV inh -10.3% and Sm TGR inh 6.1%.
For COc1ccc(CCNc2ncnc3onc(C)c23)c(OC)c1 the results were FMDV inh 12.6µM* and Sm TGR inh 1.7%.
For COc1ccc(C(=O)N/N=C/c2cc3ccccc3[nH]c2=O)cc1 the results were Shiga inhibitor -13.0, CHX counter -0.8, FMDV inh -22.8% and Sm TGR inh 16.0%.
N#Cc1nc(-c2cccs2)oc1N1CCN(c2ccccc2)CC1 was read as Shiga inhibitor -4.4, CHX counter -2.5, FMDV inh -19.2% and Sm TGR inh -3.4%.
For c1ccc2sc(SCc3ccc(-c4nnco4)cc3)nc2c1 the results were Shiga inhibitor 73.0*, CHX counter 37.6*, FMDV inh 1.3% and Sm TGR inh -28.8%.
For CCOc1ccccc1C(=O)Nc1cc(-c2nc3cccnc3s2)ccc1C the results were FMDV inh 4.7% and Sm TGR inh -1.1%.
O=C(Cn1cnc2ccccc2c1=O)Nc1ccc2c(c1)OCO2 was read as Shiga inhibitor active, CHX counter 56.0*, FMDV inh 36.3% and Sm TGR inh 5.1%.
`Cc1ccc(-c2nc3ccccc3[nH]2)cc1NC(=O)c1ccco1` gave Shiga inhibitor 52.7, CHX counter 22.4*, FMDV inh 20.4% and Sm TGR inh -1.5%.
NS(=O)(=O)c1ccc(N=Cc2c(O)c3ccccc3oc2=O)cc1 was read as Shiga inhibitor -5.9, CHX counter -1.9, FMDV inh -17.3% and Sm TGR inh -1.3%.
Screening O=C(c1cc2cc(F)ccc2[nH]1)N1CCc2ccccc2C1 returned Shiga inhibitor 64.5*, CHX counter 19.6*, FMDV inh 44.2% and Sm TGR inh -7.7%.
`Cc1ccc(-n2c(-c3ccncc3)nnc2-c2ccco2)cc1` gave Shiga inhibitor -7.5, CHX counter -5.5, FMDV inh -15.2% and Sm TGR inh -5.6%.
For CN(C)S(=O)(=O)c1cccc(NC(=S)Nc2cccc3cnccc23)c1 the results were Shiga inhibitor 17.2, CHX counter 7.5, FMDV inh inconclusive and Sm TGR inh 10µM*.
Screening CC(C)C(=O)Nc1ccc(NC(=O)CCc2ccccc2)cn1 returned Shiga inhibitor 24.8, CHX counter 7.5, FMDV inh 7.3% and Sm TGR inh -4.7%[57.1 µM].
Screening CCc1ccc(CNc2ccc3c(c2)ncn3CC)cc1 returned Shiga inhibitor 85.9*, CHX counter 52.7*, FMDV inh 0.0% and Sm TGR inh 4.47µM*.
`CC(=O)c1ccc(OCC(O)Cn2nnc3ccccc32)cc1` (stereo not given) gave Shiga inhibitor 68.9, CHX counter 38.7* and Sm TGR inh -0.3%.
Screening COc1cccc(CNc2ncnc3c2nnn3C)c1 returned FMDV inh 0.2% and Sm TGR inh 4.2%.
Screening CCOc1ccc(/C=N/Nc2cc(C)nc(N3CCOCC3)n2)cc1 returned Shiga inhibitor 35.2, CHX counter -1.5, FMDV inh -7.0% and Sm TGR inh -1.4%.
Screening CCNC(=S)N1CCCC(c2nc3ccc(C)cc3[nH]2)C1 (stereo not given) returned Shiga inhibitor 29.3, CHX counter 9.3, FMDV inh 7.9% and Sm TGR inh 0.0%.
For CN(C)CCCNc1cc(-c2ccccc2)nc2cc(-c3cccc(F)c3)nn12 the results were Shiga inhibitor -33.3, CHX counter -8.9, FMDV inh -20.0% and Sm TGR inh 100µM*.
`COc1ccc(/C=C2\NC(=S)N(CC3CCCO3)C2=O)c(OC)c1` (stereo not given) gave Shiga inhibitor 33.6, CHX counter 23.3* and Sm TGR inh -1.3%.
For O=C(Cn1ccc2ccccc2c1=O)Nc1ccc2c(c1)OCO2 the results were Shiga inhibitor -0.2, CHX counter 4.9, FMDV inh -9.6% and Sm TGR inh 2.5%.
For O=S1(=O)NC2c3ccccc3CC2O1 (stereo not given) the results were Shiga inhibitor -1.9, CHX counter 3.6, FMDV inh -0.4% and Sm TGR inh 25.1µM*.
`CC1=C(c2ccc(C)c(C)c2)S(=O)(=O)N=C1N1CCC(C(=O)N2CCC(C(N)=O)CC2)CC1` gave FMDV inh -10.7% and Sm TGR inh -3.2%.
Screening CC/C(=N\NC(=O)c1ccccc1)c1c(O)n(C2CCCCC2)c(=O)[nH]c1=O returned Shiga inhibitor 50.9*, CHX counter 33.8*, FMDV inh -20.0% and Sm TGR inh -31.6%.
Screening Cc1ccc2c(c1C)NC(=O)C21N2CCCC2C(C(=O)c2ccc3ccccc3c2)C12C(=O)Nc1ccccc12 (stereo not given) returned Shiga inhibitor 38.6, CHX counter 56.4*, FMDV inh 48.0% and Sm TGR inh 5.7%.
`COc1ccccc1CCn1c(=O)c(-c2ccc(F)c(F)c2)nc2cncnc21` gave FMDV inh -8.4%.
`CCc1ccc(Nc2n[n+](-c3ccccc3)c(-c3ccc(C(=O)O)cc3)s2)cc1` gave Shiga inhibitor 16.6, CHX counter -1.4, FMDV inh 6.4% and Sm TGR inh -34.5%.
